Source: article PMC4336329 (PLoS ONE, 2015)
The whole screen tested about 310,000 compounds, of which about 14,000 (4.5%) showed an effect of 50% or more. The effect is printed as a negative number. The list comes from a sample in which strong results are over-represented; it also holds similar structures and randomly drawn compounds.

biological target: human ether-à-go-go-related gene (hERG) potassium channel (human, UniProt Q12809); experiment: primary screen, population patch clamp on CHO cells stably expressing hERG; higher = less effect of the substance
Sequence (Q12809 whole entry, looked up): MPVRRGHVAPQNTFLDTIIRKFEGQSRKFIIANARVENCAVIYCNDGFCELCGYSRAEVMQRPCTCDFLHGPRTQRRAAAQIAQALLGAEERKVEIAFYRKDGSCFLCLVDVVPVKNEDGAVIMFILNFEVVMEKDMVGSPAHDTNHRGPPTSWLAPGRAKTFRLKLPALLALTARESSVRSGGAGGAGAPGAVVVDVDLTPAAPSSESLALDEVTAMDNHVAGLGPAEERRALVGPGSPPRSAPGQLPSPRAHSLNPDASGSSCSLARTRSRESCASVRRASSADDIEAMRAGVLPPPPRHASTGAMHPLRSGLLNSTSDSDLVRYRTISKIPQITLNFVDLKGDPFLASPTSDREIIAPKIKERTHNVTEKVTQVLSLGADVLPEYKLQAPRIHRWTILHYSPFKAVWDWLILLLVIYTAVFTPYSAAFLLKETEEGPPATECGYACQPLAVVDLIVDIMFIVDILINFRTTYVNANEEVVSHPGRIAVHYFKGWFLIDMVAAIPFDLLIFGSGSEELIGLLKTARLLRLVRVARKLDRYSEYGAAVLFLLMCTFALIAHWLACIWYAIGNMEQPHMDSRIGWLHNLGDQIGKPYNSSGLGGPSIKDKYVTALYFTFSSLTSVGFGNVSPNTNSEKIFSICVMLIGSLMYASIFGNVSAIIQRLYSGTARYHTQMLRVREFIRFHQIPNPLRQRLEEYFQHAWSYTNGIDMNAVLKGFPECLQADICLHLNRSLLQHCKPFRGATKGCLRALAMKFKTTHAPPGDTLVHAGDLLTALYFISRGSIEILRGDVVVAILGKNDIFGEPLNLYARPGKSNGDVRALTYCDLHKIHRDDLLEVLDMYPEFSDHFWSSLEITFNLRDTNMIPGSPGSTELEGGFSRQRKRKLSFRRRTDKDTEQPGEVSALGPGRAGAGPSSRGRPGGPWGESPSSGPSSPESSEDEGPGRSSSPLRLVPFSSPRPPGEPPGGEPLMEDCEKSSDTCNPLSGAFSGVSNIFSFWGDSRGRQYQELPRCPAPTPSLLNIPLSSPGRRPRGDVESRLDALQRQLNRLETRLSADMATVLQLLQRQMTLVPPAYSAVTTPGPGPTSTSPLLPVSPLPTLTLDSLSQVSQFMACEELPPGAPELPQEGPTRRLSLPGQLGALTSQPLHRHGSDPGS
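Note: peak tail current of the secondary pulse compared with the same well before compound.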

Structure (SMILES)	hERG current change (%, negative = inhibition) at 10uM [%]
CCc1ccc2nc(N(CCN(C)C)C(=O)c3ccc4ncsc4c3)sc2c1.Cl	-60.6
COc1ccc(CNC(=S)Nc2ccc3nc(N4CCN(C)CC4)cc(C)c3c2)cc1	-51.1
CCN(CC)CCCNC(=O)c1ccc(OCC(=O)Nc2ccccc2C(F)(F)F)c(OC)c1	-70.5
CN(C)CC1CCCCC1OC(=O)c1ccc(Cl)c(Cl)c1.Cl (stereo not drawn)	-52.1
COc1ccccc1CCNC(=O)C(=O)NCC1OCCN1S(=O)(=O)c1ccc([N+](=O)[O-])cc1 (stereo not drawn)	-46.7
COc1cc(OC)c(C2SCCS2)c(OC)c1	2.14
O=[N+]([O-])c1ccccc1S(=O)(=O)N1CCN(C2CCN(Cc3ccccc3)CC2)CC1	-51.9
Cc1ccc([N+](=O)[O-])cc1NC(=O)CSc1nnc(C)n1CC1CCCO1 (stereo not drawn)	-14.6
CCNC(=O)C12CCC(C)(c3nc4cc(C)c(C)cc4nc31)C2(C)C (stereo not drawn)	33.5
COc1ccc(/C=C2\CCc3ccccc3C2=O)cc1CN1CCOCC1	-33.6
CCc1ccc(-c2cc(C)no2)cc1S(=O)(=O)N1CCN(c2ccc(F)cc2)CC1	7.09
CCCCCc1nc2c(c3c1CCCC3)CCCC2	-71.7
Cl.N=c1n(CCCOc2ccc(Br)cc2)c2ccccc2n1CC(N)=O	-44.7
O=C(CN1CCN(S(=O)(=O)c2ccccc2)CC1)NC1CC1	15.3
Cc1nc(N2CCN(Cc3ccc(Cl)cc3)CC2)c2oc3ccccc3c2n1	-19.3
O=C(Nc1ccc2c(c1)OCCO2)c1cc(-c2ccccc2)nc2ccccc12	9.23
Cc1c(/C=N/O)c2ccccc2n1C	5.39
CCOC(=O)c1sc(NC(=S)NC(=O)C23CC4CC(CC(C4)C2)C3)cc1C	20.2
O=C(CN(Cc1ccc(Br)cc1)S(=O)(=O)c1ccccc1)NCc1ccccn1	-42
CC(C)(C)c1ccc(C(CC(=O)O)NC(=O)C23CC4CC(CC(C4)C2)C3)cc1 (stereo not drawn)	17.7
CCN(CC)S(=O)(=O)c1cc(NC(=O)CCNC(=O)c2ccccc2Cl)ccc1C	-11.5
COc1ccc(NC(=O)NNC(=O)COc2ccc3cc(Br)ccc3c2)cc1OC	5.68
CC(C(=O)OCC(=O)Nc1ccc2c(c1)OCO2)N1C(=O)c2ccccc2C1=O (stereo not drawn)	-12.4

Structure (SMILES)	hERG current change (%, negative = inhibition) at 10uM [%]
O=C(/C=C/c1ccc([N+](=O)[O-])cc1)NCc1cccnc1	-42.7
COc1ccc(OCC(=O)Nc2cccc(-c3nc4ccccc4[nH]3)c2)cc1	-55.9
Cl.N=c1n(CCCOc2ccc(F)cc2)c2ccccc2n1CC(N)=O	-41.6
CCc1ccc(C(=O)NNC(=O)CCc2nc3ccccc3c(=O)[nH]2)cc1	-7.54
Cc1cccc(N2CCN(C(=O)c3ccccc3SCC(=O)N3CCCC3)CC2)c1C	-34.7
C=CCc1ccc(OCCN2CCc3ccccc3C2)c(OC)c1.O=C(O)C(=O)O	-67.6
NC(=S)Nc1cc2ccccc2c2ccccc12	6.65
COC(=O)c1sccc1NC(=O)c1c(F)c(F)c(F)c(F)c1F	27
COc1ccc(/C=N/Nc2ncnc3sc(C)c(C)c23)cc1	-8.19
O=C(Nc1cccc(C(F)(F)F)c1)c1cccnc1	-21.3
Cc1cc(C)cc(N(C(C)C(=O)N2CCCCC2)S(C)(=O)=O)c1 (stereo not drawn)	4.06
O=[N+]([O-])c1cccc(-c2c(-c3ccccc3)ncc3cc(F)ccc23)c1	0.428
OCCC1CN(Cc2nc3c(s2)CCCC3)CCN1Cc1ccsc1 (stereo not drawn)	-14.6
CSc1nc2n(n1)C(c1cccc(F)c1)C(C(=O)Nc1ccc(C)cc1C)=C(C)N2 (stereo not drawn)	-0.769
Clc1ccc(N2CCN(c3ncnc4c3oc3ccccc34)CC2)cc1	4.58
COc1ccc(-c2nnc(NC(=O)C3CCCN3S(=O)(=O)c3cccs3)o2)cc1 (stereo not drawn)	-3.47
COc1ccc(CN2CCN(S(=O)(=O)c3ccccc3)CC2)c(OC)c1.O=C(O)C(=O)O	-63.5
CC(=O)N1CCN(c2ccc(NC(=O)c3cccc(OCc4ccccc4)c3)cc2)CC1	7.06
CSc1ccccc1NC(=O)Cc1ccc(Br)cc1	-10.2
COc1ccccc1/C=C/CN1CCSCC1	-3.74
COc1cc(NC(=S)NC(=O)CC(C)C)ccc1NC(=O)c1cc2ccccc2o1	19.7
Cl.O=C(NCCN1CCOCC1)c1ccc(Cl)c(S(=O)(=O)N2CCCCCC2)c1	-40.1
